# Reference: PubChem BioAssay AID504329 (Southern Research Specialized Biocontainment Screening …, 2011)
# Several values for one entry are separate records, joined by “and”; a condition that tells them apart may be missing. Equal entries are not always repeated. Among all 340,000 compounds or so, about 1,000 (0.29%) were called active. The list is a sample of the results. Results with a measured potency or affinity are listed apart. A number with no mark means an inactive call. Cut-off read from the data, not from the text of the source: inconclusive = inhibition above about 27% without an active follow-up result; inactive = below that.
# Assay: H1N1 influenza NS1A inhibitors, functional cell based assay (AID 504329)
# Details: percent inhibition, at 12.5 µM, hits give high values
row,Structure (SMILES),inhibition
1,COc1ccc(NC(=O)COC(=O)CCCOc2ccc(Cl)cc2Cl)cc1Cl,-5.19%
2,Cc1[nH]nc2c1C(c1cnn(C)c1)C(C#N)=C(N)O2 (centres undefined),-1.46%
3,Cc1ccc(NS(=O)(=O)c2cc([N+](=O)[O-])ccc2NNC(=S)Nc2cc(C)ccc2C)c(C)c1,21.2%
4,COc1ccc(NC(=S)NNc2ccc([N+](=O)[O-])cc2S(=O)(=O)Nc2ccc(C)cc2C)cc1,17.3%
5,Cc1cc(C)nc(NC(=NCc2ccc3c(c2)OCO3)NC(=O)Nc2ccccc2)n1,12.4%
6,O=S(=O)(NC1CCC(NS(=O)(=O)c2c(F)cccc2F)CC1)c1ccc2c(c1)OCCO2 (centres undefined),6.49%
7,Nc1nc(N)c(N=Nc2ccc(C(=O)O)cc2)c(N)n1,17.8%
8,O=C(O)c1ccc(N/N=C/c2ccnc3ccccc23)cc1,12.7%
9,CC(=NCCN1CCOCC1)c1c(O)n(-c2ccccc2C)c(=O)[nH]c1=O,5.2%
10,COc1cc(Nc2ccc(S(=O)(=O)N3CCN(C)CC3)cc2[N+](=O)[O-])cc(OC)c1,18.2%
11,COc1ccc(Nc2ccc(S(=O)(=O)N3CCCCC3)cc2[N+](=O)[O-])cc1Cl,21%
12,COc1ccccc1Nc1ccc(S(=O)(=O)N2CCCCC2)cc1[N+](=O)[O-],22.4%
13,COc1ccc(Nc2ccc(S(=O)(=O)N3CCCCC3)cc2[N+](=O)[O-])cc1,21%
14,CSCCC(NS(=O)(=O)c1cccc(C(F)(F)F)c1)C(=O)N(C)Cc1ccc2c(c1)OCCO2 (centres undefined),-15.2%
15,C/C(=N\Nc1ccccc1)c1c(O)n(-c2ccccc2)c(=O)[nH]c1=O,-15.4%
16,N#C/C(=C\c1ccc([N+](=O)[O-])cc1)c1nc(C2CC2)cs1,-3.47%
17,N#C/C(=C/c1ccccc1[N+](=O)[O-])c1nc(C2CC2)cs1,16.5%
18,CN(CC(=O)NC(=O)NC1CCCCC1)c1ccccc1,-19.7%
19,CCCc1nnc(SCC(=O)Nc2cc(C)on2)n1CCOC,-2.31%
20,O=C(O)c1cc(S(=O)(=O)N2CCCCC2)sc1Cl,0.17%
21,Cc1[nH]n(-c2ccccc2)c(=O)c1N=Nc1ccccc1,-4.27%
22,Cc1ccc(N=Nc2c(C)[nH]n(-c3ccccc3)c2=O)cc1Br,2.46%
23,Cc1[nH]n(-c2ccccc2)c(=O)c1N=Nc1c(Cl)cccc1Cl,-0.23%
24,Cc1[nH]n(-c2ccccc2)c(=O)c1N=Nc1ccc2c(c1)OCO2,1.81%

row,Structure (SMILES),inhibition
1,Nc1[nH]n(-c2ccccc2)c(=O)c1N=Nc1ccc2c(c1)OCO2,-20.9%
2,Cc1[nH]n(-c2ccccc2)c(=O)c1N=Nc1ccccc1O,27.8%
3,Cc1[nH]n(-c2ccccc2)c(=O)c1N=Nc1ccc(Cl)cc1,1.98%
4,Nc1[nH]n(-c2ccccc2)c(=O)c1N=Nc1ccccc1,20.9%
5,Cc1noc(C)c1CSc1nnc2scc(-c3ccccc3)n12,0.06%
6,Cc1ccc(S(=O)(=O)NCCNC(=O)C2CCCNC2=O)cc1 (centres undefined),-2.4%
7,NNC(=O)COc1cccc(C(F)(F)F)c1,-3.83%
8,CC(C)CC(=O)C(=O)O,1.46% and 3.24%
9,O=C(COC(=O)c1cccc(-n2cnnn2)c1)c1ccc(F)cc1,-2.74%
10,Cc1ccccc1-c1cccc([C@@H]2C[C@H]3[C@H](CON3C)CN2S(=O)(=O)c2ccccc2C)c1,-6.53%
11,COc1ccccc1CNCC(=O)Nc1cc(S(=O)(=O)N2CCCCCC2)ccc1Cl,2.82%
12,O=C(CNCc1ccncc1)Nc1cc(S(=O)(=O)N2CCCCC2)ccc1Cl,-4.7%
13,Cc1ccc(S(=O)(=O)N2CCOCC2)cc1NC(=O)CNCc1ccccc1Cl,-1.72%
14,Cc1ccc(S(=O)(=O)N2CCOCC2)cc1NC(=O)CSc1ccccn1,-3.06%
15,CS(=O)(=O)c1ccc(-c2cccc(NC(=O)COc3ccc(Cl)cc3)c2)nn1,7.16%
16,Fc1ccc(Oc2nccc(-c3ccc(Cl)cc3)n2)cc1,-2.98%
17,CCN(C[C@H]1N[C@@](CC)(C(=O)OC)[C@H]2C(=O)N(Cc3ccccc3)C(=O)[C@@H]12)C(=O)C1CCCCC1,-2.32%
18,O=C(NNC(=O)c1ccccc1Br)c1ccc2nc[nH]c2c1,22.1%
19,CCOC(=O)C1(CC)NC(c2ccc(N(C)C)cc2)C2C(=O)N(C)C(=O)C21 (centres undefined),9.29%
20,COc1ccc2c(c1)-c1c(ssc1=S)C(C)(C)N2S(=O)(=O)c1ccc(C)cc1,17.8%
21,CCOc1ccc2c(c1)-c1c(ssc1=S)C(C)(C)N2C(=O)c1ccco1,1.84%
22,CCN(CC(=O)Nc1c(F)cccc1F)C(=O)CSc1ccccc1,-8.64%
23,COc1ccc(/C=N/Nc2cc(N3CCOCC3)ncn2)c(OC)c1,-0.39%
24,COc1cc(N/N=C/c2ccc(N(C)C)cc2)ncn1,-5.63%

row,Structure (SMILES),inhibition
1,Oc1ccccc1/C=N/Nc1cccc2cccnc12,-0.48%
2,COc1cccc(/C=N/Nc2cc(Cl)nc(C)n2)c1O,-12.7%
3,COc1cccc(/C=N/Nc2c(Cl)cncc2Cl)c1O,1.36%
4,Oc1ccccc1/C=N/Nc1ccnc(SCc2ccccc2)n1,-3.79%
5,Clc1ccccc1/C=N/Nc1cc(N2CCOCC2)ncn1,17.6%
6,COc1ccc(/C=N/Nc2cc(OC)ncn2)cc1,3.33%
7,CCN(C(=O)COC(=O)Cc1c[nH]c2ccccc12)C1CCS(=O)(=O)C1 (centres undefined),2.01%
8,Cc1ccc(NC(=O)CSc2nc3ccccc3c(=O)[nH]2)cc1[N+](=O)[O-],5.04%
9,COc1ccccc1NC(=O)NNC(=O)CCc1ccccc1,-10.3%
10,COc1ccc(NC(=S)N(CCCN2CCOCC2)Cc2cn(C)c3ccccc23)cc1OC,2.8%
11,COc1ccc(OCc2nnc(SCc3ccc(C(=O)O)cc3)o2)cc1,5.27%
12,O=C(NC1CCCC1)C(c1ccc(F)cc1)N(C(=O)c1csnn1)c1ccccc1F (centres undefined),-6.01%
13,Cn1cc(CN2CCC(n3nccc3NC(=O)CCCc3ccccc3)CC2)cn1,-14%
14,COc1ccc(-c2cc(C(=O)NCCN3CCOCC3)c3ccccc3n2)cc1OC,23%
15,O=C(CSc1nnc(Nc2ccccc2)s1)Nc1cccc(S(=O)(=O)N2CCCCC2)c1,-4.99%
16,CS(=O)(=O)Nc1ccccc1C(=O)OCC(=O)N1CCC(c2ccccc2)=N1,-6.95%
17,O=C(CCS(=O)(=O)c1ccccc1)Nc1nc(-c2ccc(F)cc2)cs1,-4.12%
18,O=C(CCS(=O)(=O)c1ccccc1)Nc1nc(-c2cccs2)cs1,-56.6%
19,O=C(CCS(=O)(=O)c1ccc(F)cc1)Nc1nc(-c2ccncc2)cs1,-5.43%
20,Cc1ccc(S(=O)(=O)CCC(=O)Nc2nc(-c3ccccn3)cs2)cc1,7.88%
21,CC(C)Oc1ccc(S(=O)(=O)N2CCCCC2)cc1NC(=O)CN1C(=O)NC(C)(C2CC2)C1=O (centres undefined),-3.52%
22,O=C(C1CCN(S(=O)(=O)c2ccccc2)CC1)N1CCCCCC1,12.9%
23,CC(C)(C)C(=O)CSc1nc2ncc(Br)cc2[nH]1,0.51%
24,Cc1cccc(-n2cnc(C(=O)N/N=C/c3ccccc3)c2)n1,-4.63%

row,Structure (SMILES),inhibition
1,Cc1ccc(NC(=O)c2cn(-c3cccc(C)n3)cn2)cc1,-6.72%
2,COC(=O)c1ccc(NC(=O)c2cn(-c3cccc(C)n3)cn2)cc1,-7.7%
3,C/C(=N/NC(=O)c1cn(-c2cccc(C)n2)cn1)c1ccc(C)cc1,3.85%
4,COc1ccc(OC)c(NC(=O)COC(=O)[C@H](Cc2ccccc2)NC(=O)c2ccco2)c1,-3.78%
5,O=C(c1ccc(Cn2c(=S)[nH]c3ccc(N4CCOCC4)cc3c2=O)cc1)N1CCN(c2ccc(F)cc2)CC1,-6.32%
6,COc1cc(CN(C)C)cc(C=O)c1O,1.87%
7,Nc1nc2cc(Br)ccc2o1,-24.5%
8,COc1cc(C(C)=O)ccc1OCC(=O)Nc1cc(Cl)ccc1-n1cncn1,-5.4%
9,O=C(NCC(=O)N(c1ccc(F)cc1)C(C(=O)NC1CCCC1)c1cccnc1)c1cccs1 (centres undefined),-7.6%
10,O=C(CN1C(=O)c2cccnc2Oc2ccc(Cl)cc21)N1CCCC1,-12.6%
11,O=C1c2ccccc2CN1CCNS(=O)(=O)c1ccc2ccccc2c1,0.05%
12,CCN(Cc1nc2cc(Cl)ccc2c(=O)[nH]1)C(=O)c1cc2c(s1)CCCCC2,-9.24%
13,CC1(C(=O)NCc2cc(F)cc(C(F)(F)F)c2)C=CC2(CCCCC2)N1C(=O)c1ccccc1 (centres undefined),-9.29%
14,CS(=O)(=O)N(CC(=O)NCC1CCCO1)Cc1ccc(Cl)cc1 (centres undefined),-3.33%
15,O=C(NNc1c2ccccc2nc2ccccc12)c1ccccc1O,-2.01%
16,O=C(NNc1c2ccccc2nc2ccccc12)c1ccccc1Cl,-1.62%
17,Cc1cccc(C)c1NC(=O)CN(C)C(=O)C(c1ccccc1)c1ccccc1,-4.5%
18,COc1ccc(COC(=O)CCS(=O)(=O)c2ccc(C)cc2)cc1F,-5.19%
19,CCN(CC)CCCNc1ccc2ncn3c4ccc(O)cc4c(=O)c1c23,18.1%
20,CN(C)CCNc1ccc(CO)c2sc3ccc(O)cc3c(=O)c12,21.9%
21,CCN(CC)CCNc1ccc(CO)c2sc3ccccc3c(=O)c12,-1.15%
22,CN(C)CCNc1ccc(CO)c2oc3ccc(O)cc3c(=O)c12,2.86%
